HTT cytoprotect – qHTS Multiplex Assay to Identify Dual Action Probes in a Cell Model of Huntington: Cytoprotection (ATP) | PC12 HTT-Q103 induced, cytoprotection, ATP luminescence, 40 h | Potency, µM (titrated, usually from 56.4 µM), for inactives: cytoprotection (ATP increase), most hits filed as activators | 230,000 compounds, 0.14% hits; active = well fitted curve in the direction sought with a large enough effect; inconclusive = small, poorly fitted or top-dose-only effect, or another doubt; inactive = no such curve, though single readings can be large; an effect the other way counts as inactive or inconclusive; note: potency is the fitted concentration of half-maximal effect; % of control where 0% means no effect; nearly all actives have a fitted effect of over 45% in size
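Huntington model: PC12 line, ecdysone-inducible HTTQ103 exon1–GFP, tebufenozide 100 nM. Test articles in a dose series. Endpoint luminescence from cellular ATP.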
HPGD block – qHTS Assay for Inhibitors of HPGD (15-Hydroxyprostaglandin Dehydrogenase). 15-hydroxyprostaglandin dehydrogenase [NAD(+)] (Homo sapiens), P15428. purified HPGD, NADH fluorescence kinetic, PGE2 substrate. Potency, µM, inactives show top-dose activity change, negative = inhibition, usual class: inhibitors. 150,000 compounds, 4.3% hits; note: potency is the fitted concentration of half-maximal effect; % is set by controls: 0 for no effect and ±100 for the full control effect
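NADH formation kinetics: reaction with 30 uM PGE2 and 1 mM NAD+ (final), 20 nM enzyme, Tris-HCl pH 8 with Tween 20, after 15 min compound preincubation at room temperature. Fluorescence change, last versus first of five reads.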
CBFb RUNX1 block – qHTS Assay for Compounds Blocking the Interaction Between CBF-beta and RUNX1 for the Treatment of Acute Myeloid Leukemia; Runt-related transcription factor 1 (Homo sapiens) + Core-binding factor subunit beta …; AlphaScreen CBFb-His/RUNX1-biotin binding, biochemical; Potency, µM (doses to about 59.8 µM), inactives show at the top dose activity, negative = inhibition, actives largely listed as inhibitors; 230,000 tested, under 10 active; active = well fitted curve in the direction sought with a large enough effect; inconclusive = small, poorly fitted or top-dose-only effect, or another doubt; inactive = no such curve, though single readings can be large; an effect the other way counts as inactive or inconclusive; note: % of control where 0% means no effect
Target sequence (Q01196 whole entry, looked up): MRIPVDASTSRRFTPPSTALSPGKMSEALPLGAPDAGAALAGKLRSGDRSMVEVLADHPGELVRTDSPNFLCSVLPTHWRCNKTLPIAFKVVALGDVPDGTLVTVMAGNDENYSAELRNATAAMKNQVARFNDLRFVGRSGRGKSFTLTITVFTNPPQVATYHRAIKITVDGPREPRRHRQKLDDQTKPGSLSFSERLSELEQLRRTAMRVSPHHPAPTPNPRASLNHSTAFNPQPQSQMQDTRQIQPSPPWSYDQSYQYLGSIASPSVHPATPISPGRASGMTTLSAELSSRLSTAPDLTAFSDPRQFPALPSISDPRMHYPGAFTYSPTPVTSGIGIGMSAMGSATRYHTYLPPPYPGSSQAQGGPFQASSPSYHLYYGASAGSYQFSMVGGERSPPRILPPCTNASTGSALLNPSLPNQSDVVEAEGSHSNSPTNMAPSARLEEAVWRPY
Target sequence (Q13951 whole entry, looked up): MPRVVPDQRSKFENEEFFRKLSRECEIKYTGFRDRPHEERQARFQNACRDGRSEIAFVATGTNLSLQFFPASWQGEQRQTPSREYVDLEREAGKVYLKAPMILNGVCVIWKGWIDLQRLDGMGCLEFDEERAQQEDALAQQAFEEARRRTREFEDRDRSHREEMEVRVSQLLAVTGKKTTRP
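Read-out: AlphaScreen. Format: His-CBF-beta with biotinylated RUNX1 (30 nM each) preincubated 20 min, compound 15 min, Ni-chelate plus streptavidin beads 90 min; room temperature throughout.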
JMJD2E inh – qHTS Assay for Inhibitors of Human Jumonji Domain Containing 2E (JMJD2E). Lysine-specific demethylase 4E (Homo sapiens), B2RXH2. JMJD2E catalytic domain, FDH-coupled NADH fluorescence (FDH is formaldehyde dehydrogenase). Potency, µM (series often up to 57.1 µM), without a hit: at the highest dose activity change, negative = inhibition, usual class: inhibitors. 230,000 compounds, 1.6% hits;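 note: potency is the fitted concentration of half-maximal effect; 0% = wells with enzyme and -100% = buffer wells without enzyme; nearly all actives have a fitted effect of over 50% in size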
HttQ103 aggreg – qHTS Multiplex Assay to Identify Dual Action Probes in a Cell Model of Huntington: Aggregate Formation (GFP) | PC12 HttQ103-GFP aggregates, Acumen cytometry, 40 h | Potency, µM (series often up to 46.1 µM), inactives show at the highest dose activity change, negative = inhibition, usual class: inhibitors | 220,000 compounds, 1.1% hits | AID 1688, 2009; active = well fitted curve in the direction sought with a large enough effect; inconclusive = small, poorly fitted or top-dose-only effect, or another doubt; inactive = no such curve, though single readings can be large; an effect the other way counts as inactive or inconclusive; note: potency is the fitted concentration of half-maximal effect; % is set by controls: 0 for no effect and ±100 for the full control effect; nearly all actives have a fitted effect of over 60% in size
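Inducible Q103 Huntingtin exon 1–GFP PC12 line, 1500 cells/well in phenol red free DMEM with 5% equine and 5% calf serum. Tebufenozide 100 nM induced expression; compounds titrated; aggregates quantified by cytometry.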
ALDH1A1 inh – qHTS Assay for Inhibitors of Aldehyde Dehydrogenase 1 (ALDH1A1); Purified ALDH1A1, NADH fluorescence, propionaldehyde substrate; Potency, µM (doses to about 75.3 µM), inactives show top-dose activity, negative = inhibition, actives largely listed as inhibitors; 220,000 compounds, 7.3% hits; AID 1030, 2008;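 note: potency is the fitted concentration of half-maximal effect; plate controls were no enzyme wells and a reference inhibitor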
Starred values were filed as active, the others as inactive; u = inconclusive; x = no result given; [ ] = remark or other dose. Compounds with a hit are over-represented: about 9.8% of the library has one in this group of screens. Unless noted, calls come from the whole dose curve; as a rule, active = well fitted inhibition curve with a large enough effect (not every such curve was filed as active); inconclusive = small, poorly fitted or top-dose-only effect, or another doubt; inactive = no such curve, though single readings can be large or run the other way.

SMILES | HTT cytoprotect | HPGD block | CBFb RUNX1 block | JMJD2E inh | HttQ103 aggreg | ALDH1A1 inh
COC(=O)c1sccc1NC(=O)CSc1cccc(Cl)c1Cl | 8% | -12% | 23% | 4% | -14% | -16%
Cc1ccc([N+](=O)[O-])cc1S(=O)(=O)N(C(=O)c1ccncc1)c1ccc2oc3c(c2c1)CCCC3 | 11%[10 µM] | -21% | -1% | -1% | 18µM* | 0%
CN(C)S(=O)(=O)c1cccc(-c2nnc(SCc3ccc4c(c3)OCCO4)o2)c1 | -10%[10 µM] | u | 6% | 2% | 13% | 5%
CCN(CC)S(=O)(=O)c1ccc(N2CCOCC2)c(NC(=O)c2c3c(nc4ccccc24)CCC3)c1 | -7%[10 µM] | -1% | -27% | 5% | 7% | 6.3µM*
CC1=C(C(=O)OCC2CCCO2)C(c2ccc(C)o2)C2=C(CC(c3ccc(N(C)C)cc3)CC2=O)N1 (stereo not drawn) | 4%[0.074 µM] | -8% | u | -24% | -4% | 10µM*
COc1cccc(C(=O)N2c3ccccc3Sc3ccccc32)c1 | -11%[1.9 µM] | 14µM* | -4% | -14% | 1% | 3%
Cc1cnc(NC(=O)c2ccc3c(c2)C(=O)N(Cc2ccco2)C3=O)s1 | -11% | -8% | -3% | 5% | -4% | u
Cn1cccc1C(=O)N1CCC[C@@]2(CCN(Cc3ccc(C#N)cc3)C2)C1 | 17% | -15% | x | x | x | u
COCC1CCN(Cc2cn(C)nc2-c2cccc(Cl)c2)C1 (stereo not drawn) | 7%[10 µM] | x | 6% | 0% | 0%[9.22 µM] | 9%
COc1ccc(NC(=S)NC(C)c2ccncc2)cc1OC (stereo not drawn) | 18% | x | 5% | 1% | 6% | 1%
Cc1ccccc1-n1nnnc1SCC(=O)Nc1ccc(S(=O)(=O)N2CCCC2)cc1 | -12%[10 µM] | -4% | 5% | 1% | 10% | 4µM*
CCOC(=O)c1cc(-c2ccccc2)nn1-c1ccccn1 | 3% | -20% | 1% | 0% | 15% | 13µM*
O=C(CCC(=O)N/N=C/c1cc(Cl)cc(Cl)c1O)NCc1ccccc1 | 24%[10 µM] | x | 4% | u | -16%[9.22 µM] | -4%
CC(=O)c1cc(F)c(N2CCN(C(=O)Cc3ccccc3)CC2)cc1C | -4%[0.074 µM] | 22µM* | 8% | 1% | 11% | 8.9µM*
O=c1[nH][nH]cc1C=Nc1ccc(Cl)cc1Cl | -3% | x | 24% | -3% | -23% | 9%
COc1ccc(CNC(=O)CCc2nc(-c3ccccc3F)no2)c(OC)c1 | 15%[10 µM] | -10% | 6% | 2% | -11% | 10µM*
Cc1ccc2nc(SCC(=O)NCC3CCCO3)c(C#N)cc2c1 (stereo not drawn) | -24%[10 µM] | 6.3µM* | 2% | u | 18% | 5%
Cc1cc(NC(=S)Nc2ccccc2)ccc1Br | 7% | -4% | -4% | 6% | 7% | -1%
Cc1ccc(Cn2c(SCC(=O)NCC3CCCO3)nc3c2c(=O)n(C)c(=O)n3C)cc1 (stereo not drawn) | 23%[10 µM] | x | 0% | 17% | -17%[9.22 µM] | 22µM*
O=C(N/N=C/c1cccnc1)c1cc(-c2cccs2)nc2ccccc12 | 3%[10 µM] | u | -4% | u | -13% | u
O=C1/C(=C/c2ccncc2)SC(=S)N1C1CCS(=O)(=O)C1 (stereo not drawn) | -70% | -24% | -3% | u | u | 22µM*
Cc1ccc(C(=O)Oc2ccc(N3C(=O)CCC3=O)c(C)c2)cc1 | -15%[10 µM] | x | -6% | 5% | 7% | 13%
O=C(CCC(=O)Nc1ccc(Cl)cc1Cl)N/N=C/c1ccc([N+](=O)[O-])o1 | x | x | -15% | -7% | u | -3%
O=C(Cn1c(-c2ccccc2)noc1=O)N1CCC(Cc2ccccc2)CC1 | 6%[10 µM] | x | 14% | -13% | 6%[9.22 µM] | 1%
O=C(NC(=S)Nc1ccc2ncccc2c1)c1ccccc1 | -45% | x | -6% | -11% | 4% | 3.5µM*
SMILES | HTT cytoprotect | HPGD block | CBFb RUNX1 block | JMJD2E inh | HttQ103 aggreg | ALDH1A1 inh
CC1=C(C)C(C)=C(C#N)C(=C(C#N)C#N)N1 | 19%[10 µM] | x | 2% | u | 19%[9.22 µM] | x
COc1ccc(N(CCCN2C(=O)c3cccc4cccc(c34)C2=O)C(=O)c2cccc(OC)c2)cc1 | -35%[10 µM] | -11% | -14% | u | -12% | 8.9µM*
CSc1ccc(C#N)cc1NC(=O)c1cccnc1Cl | x | x | 2% | 6% | -3% | -3%
O=C(/C=C/c1ccco1)N1CCN(S(=O)(=O)c2cccs2)CC1 | 9%[10 µM] | x | -20% | -3% | 4%[9.22 µM] | 7.1µM*
O=c1[nH]c2cc(Cl)c(O)cc2o1 | x | x | -15% | x | x | x
Cc1ccc(-c2nnc(SCC(=O)N3CCCc4ccccc43)n2N)cc1 | -6% | -6% | -1% | -2% | 1% | 13µM*
CN1CCS/C1=C/C=C1/SC(=S)N(Cc2ccccc2)C1=O | -10%[10 µM] | -14% | 8% | -2% | 20% | 1µM*
Cc1cnc(CNc2nc(-c3ccccc3Cl)nc3ccccc23)cn1 | 4% | x | x | x | x | 14µM*
COc1ccc(Cl)cc1NC(=O)Cn1cccc1 | -16% | -16% | -3% | -5% | 0% | 13µM*
FC(F)(F)c1cccc(NC(=S)Nc2cccc(NC(=S)Nc3cccc(C(F)(F)F)c3)n2)c1 | 11%[10 µM] | x | -9% | u | -2%[9.22 µM] | 25µM*
COC(=O)c1ccc(NS(=O)(=O)c2cc(C)ccc2OC)cc1 | 4%[0.074 µM] | u | 4% | -18% | -14% | 1%
N#CCC(=O)NN=C1CCCCCCCCCCC1 | -55% | -12% | -3% | 60% | -2% | 3.2µM*
COC(=O)[C@H]1CCCN1C(=O)Nc1cccc(Oc2c(F)c(F)c(F)c(F)c2F)c1 | -14% | -10% | 10% | 6% | -6% | 1%
O=C(O)CCC(=O)Nc1ccc(C(=O)OCC(=O)c2ccc(Cl)cc2Cl)cc1 | -14%[10 µM] | x | 13% | 3% | -11%[9.22 µM] | u
CCN(CC)CCNC(=O)c1ccc(N2CCCCC2)c(NS(=O)(=O)c2ccc(C)cc2)c1 | -13%[10 µM] | -8% | 1% | u | -9% | 20µM*
OCCCCCNc1ncnc2ccccc12 | 29%[10 µM] | -3% | 8% | u | 7.9µM* | -2%
NCCc1nc(-c2nc(C(=O)O)cs2)cs1 | 8%[10 µM] | -6% | x | x | x | 8%[13.5 µM]

Screening results deposited in PubChem by National Center for Advancing Translational Sciences (NCATS).
